A short description of assay [1]: qHTS assay to identify small molecule antagonists of the estrogen related receptor (ERR) signaling pathway from Tox21 library - cell viability counter screen (AID 1224834). Further: nearly all actives have a fitted effect of over 30% in size. Further: potency means the concentration at half of the fitted maximal effect. The procedure, abridged:
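CellTiter-Fluor fluorescence measured; ERR cells; 17.5 h compound incubation at 37 C; 30 min reagent step.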

Assay [2] addresses Luciferin 4-monooxygenase (Photinus pyralis) (UniProt P08659). Description: qHTS assay to identify small molecule inhibitors of firefly luciferase (AID 1224835). Further: nearly all actives have a fitted effect of over 25% in size. Further: potency means the concentration at half of the fitted maximal effect. The gist of the method:
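Biochemical qHTS: compounds run as interplate titrations against purified firefly enzyme, with D-luciferin and ATP each at its KM concentration. Light output recorded by CCD imaging.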

Assay [3] in a line: qHTS assay to identify small molecule agonists of the constitutive androstane receptor (CAR) signaling pathway - cell viability counter screen (AID 1224836). Further: nearly all actives have a fitted effect of over 45% in size. Further: potency means the concentration at half of the fitted maximal effect. The gist of the method:
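HepG2-CYP2B6-hCAR, 2500 cells/well, 4 h pre-incubation; cpd 15 conc + PK11195 0.75 uM final; 23 h, 37 C/5% CO2; CellTiter-Fluor, fluorescence.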
(qHTS replaces the single test concentration by a dilution series.)

Assay [4] in a line: qHTS assay to identify small molecule antagonists of the constitutive androstane receptor (CAR) signaling pathway - cell viability counter screen (AID 1224837). Further: nearly all actives have a fitted effect of over 45% in size. Further: potency means the concentration at half of the fitted maximal effect. The gist of the method:
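Using CellTiter-Fluor, viability is scored in HepG2 cells stably carrying hCAR and a 2.2kb CYP2B6 reporter after 23 hr compound exposure across 15 concentrations, with CITCO present at 50 nM.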

The target of assay [5] is Nuclear receptor subfamily 1 group I member 3 (Homo sapiens) (UniProt Q14994). The assay can be described thus: qHTS assay to identify small molecule antagonists of the constitutive androstane receptor (CAR) signaling pathway (AID 1224838).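 Further: HepG2 cells stably expressing hCAR with CYP2B6 luciferase reporter stimulated by CITCO; nearly all actives have a fitted effect of over 40% in size.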 The procedure, abridged: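 Reporter luminescence was quantified after 24 h exposure of hCAR/CYP2B6-2.2kb double-stable HepG2 cells to compounds at 15 concentrations in the presence of 50 nM CITCO final.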

Assay [6] shares this target. Description: qHTS assay to identify small molecule agonists of the constitutive androstane receptor (CAR) signaling pathway (AID 1224839). Further: nearly all actives have a fitted effect of over 15% in size. Further: potency means the concentration at half of the fitted maximal effect.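 On activation: HepG2 cells stably carrying human CAR and a CYP2B6 luciferase reporter.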 The procedure, abridged: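 HepG2-CYP2B6-hCAR cells, 2500/well, 4 h pre-incubation; compounds 15 conc.; PK11195 0.75 uM final; 24 h, 37 C/5% CO2; ONE-Glo luciferase read.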
Assay [7] can be described thus: qHTS assay to identify small molecule antagonists of the estrogen related receptor signaling pathway with the pleiotropic PPARgamma coactivator (PGC) from Tox21 10K library - cell viability counter screen (AID 1224840; active means well fitted cell-killing curve with a large enough effect in the repeat runs, not every such curve was filed as active; further: nearly all actives have a fitted effect of over 40% in size). The procedure, abridged: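 Here the PGC/ERR cells serve as a cytotoxicity control: they are exposed to compounds for 17.5 hours at 37 C, and live-cell signal is quantified using CellTiter-Fluor fluorescence.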

The target in assay [8] is Thyrotropin receptor (Homo sapiens) (UniProt P16473). Description: qHTS assay to identify small molecule agonists of the thyroid stimulating hormone receptor (TSHR) signaling pathway (AID 1224843; calls by dose curve; further: nearly all actives have a fitted effect of over 45% in size). The gist of the method: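 TSHR-HEK293 cells in agonist mode, 30 min room-temperature step, then cAMP measured by competitive HTRF (cAMP-d2 with anti-cAMP cryptate) after 1 h at room temperature. Tested at 15 concentrations in triplicate.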

Assay [9] can be described thus: qHTS assay to identify small molecule agonists of the hypoxia (HIF-1) signaling pathway - cell viability counter screen (AID 1224844; calls by dose curve; further: nearly all actives have a fitted effect of over 50% in size). The gist of the method: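 Multiplexed with the HRE beta-lactamase assay, this viability read used CellTiter-Glo luminescence (30 min, RT) on HRE-bla ME-180 cells treated 17 hrs with compounds in 0.5% dialyzed FBS medium.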
Assay [10] in a line: qHTS assay to identify small molecule agonists of H2AX (AID 1224845; active means well fitted activation curve with a large enough effect in the signal ratio in the repeat runs, not every such curve was filed as active; the % refers to the signal ratio). The gist of the method: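 Wild-type CHO-K1 cells, plated overnight, exposed 3hr at 37C to 15 concentrations (0.76% DMSO final). Lysed, then HTRF anti-pH2AX (S139) cryptate and anti-H2AX-d2 antibodies, 24 hr room temperature; 665/620 nm emission read.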
Assay [11] is described as follows: qHTS assay to identify small molecule agonists of the hypoxia (HIF-1) signaling pathway (AID 1224846; active means well fitted activation curve with a large enough effect in the signal ratio in the repeat runs, not every such curve was filed as active; the % refers to the signal ratio). The gist of the method: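 Hypoxia-pathway activation was scored as increased beta-lactamase from an HRE-controlled reporter in ME-180 cells; plated at 2,000 cells per well with 0.5% dialyzed FBS, they were exposed 17 hrs to compounds and then given CCF4-AM.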

Assay [12] in a line: qHTS assay to identify small molecule agonists of H2AX - cell viability counter screen (AID 1224847; calls by dose curve; further: top concentration of the series differs between compounds; nearly all actives have a fitted effect of over 30% in size). The gist of the method:
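Cells plated first: CHO-K1, 1000 per well in 10% FBS medium, incubated overnight at 37C. Then 15-point compound titration added (final DMSO 0.76%) for 3 hr. Finally CellTiter-Glo added and luminescence read.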

Assay [13] is described as follows: qHTS RealTime-Glo MT Cell Viability Assay in HepG2 cells - 24 hour (AID 1224867). Further: nearly all actives have a fitted effect of over 50% in size. The procedure, abridged:
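Real-time, nonlytic viability: 600 HepG2 cells/well mixed with NanoLuc enzyme plus prosubstrate; 5 h settle, compound (DMSO) added by pintool; luminescence monitored over 40 h at 37 C.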

Assay [14] in a line: A CellTox Green Cytotoxicity Assay to monitor cytotoxicity in HEK293 cells - 0 hour (AID 1224869). Further: nearly all actives have a fitted effect of over 50% in size. The gist of the method: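 Seeding of HEK293 cells together with cytotoxicity dye preceded a 5 h incubation at 37 C/5% CO2. Test compounds in DMSO were then added and fluorescence monitored across 40 h.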
Assay [15] is described as follows: qHTS assay to identify small molecule antagonists of the estrogen related receptor signaling pathway with the pleiotropic PPARgamma coactivator (PGC) from Tox21 10K library (AID 1224841; call rule not given here; further: actives are mostly falling curves and most rising ones were filed inactive; nearly all actives have a fitted effect of over 50% in size). The procedure, abridged:
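Each well held 2,000 PGC/ERR cells, pre-incubated six hours (37 C, 5% CO2). Test substances in DMSO were added by pin tool and left for 18 h at 37 C before luciferase detection by One-Glo.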

Assay [16] can be described thus: qHTS assay to identify small molecule agonists of the estrogen related receptor signaling pathway with the pleiotropic PPARgamma coactivator (PGC) from Tox21 10K library (AID 1224842). Further: nearly all actives have a fitted effect of over 15% in size. The gist of the method:
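PGC/ERR reporter cell line, 2,000 cells per well, incubated 6 h at 37 C before 23 nL compound in DMSO was added. After 18 h at 37 C, One-Glo luminescence read following 30 min at room temperature.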

The nature of assay [17]: qHTS assay to identify small molecule antagonists of the estrogen related receptor (ERR) signaling pathway from Tox21 library (AID 1224848). Further: nearly all actives have a fitted effect of over 50% in size. Further: potency means the concentration at half of the fitted maximal effect. The procedure, abridged: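 ERR reporter cell line (from NTP) seeded 2,000 cells/well, rested 6 h at 37 C/5% CO2, then pin-dosed with compounds in DMSO. After 18 h at 37 C, ONE-Glo added; luminescence read after 30 min at room temperature.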

Assay [18] can be described thus: qHTS assay to identify small molecule agonists of the estrogen related receptor (ERR) signaling pathway from Tox21 library (AID 1224849; calls by dose curve; further: nearly all actives have a fitted effect of over 15% in size). Particulars: ERR reporter cell line, ONE-Glo luciferase, 18 h. The procedure, abridged: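 Six hours post-seeding at 37 C/5% CO2, ERR cells receive DMSO-solubilised compounds; after 18 h at 37 C, ONE-Glo reagent is applied and luminescence recorded.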

A short description of assay [19]: qHTS RealTime-Glo MT Cell Viability Assay in HEK293 cells - 32 hour (AID 1224868). The procedure, abridged:
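Cells + reagent dispensed (600 cells/well, HEK293) → 5 h at 37 C/5% CO2 → 23 nL compound in DMSO pinned → 40 h at 37 C → luminescence read at 0, 8, 16, 24, 32, 40 h.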

Assay [20] is described as follows: qHTS assay to identify small molecule agonists of the estrogen related receptor signaling pathway with the pleiotropic PPARgamma coactivator (PGC) (AID 1224823). The gist of the method: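 Steps: plate PGC/ERR cells at 2,000 cells/well; incubate 6 h, 37 C/5% CO2; pin-transfer compounds (DMSO); incubate 18 h, 37 C; add One-Glo; 30 min RT; read luminescence.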

“And” between values parts separate entries of the source, which are not always exact repeats. Equal values may be shown once. Results filed as inconclusive are left out. The source holds several records for some structures; these can differ, active in one and inactive in another. The source made the active and inactive calls. Unless noted, the call rests on the fitted dose curve; in most records, active means well fitted curve in the direction sought with a large enough effect in the repeat runs; inconclusive means weak or mixed curves; inactive means no such curve, though single readings can be large; an effect the other way counts as inactive or inconclusive.

Eight compounds from PubChem BioAssay (Tox21) can be followed below.
On the % scale 0 is the no-effect control and ±100 the full control effect.

Sequence of Thyrotropin receptor (Homo sapiens) (P16473 whole entry, looked up): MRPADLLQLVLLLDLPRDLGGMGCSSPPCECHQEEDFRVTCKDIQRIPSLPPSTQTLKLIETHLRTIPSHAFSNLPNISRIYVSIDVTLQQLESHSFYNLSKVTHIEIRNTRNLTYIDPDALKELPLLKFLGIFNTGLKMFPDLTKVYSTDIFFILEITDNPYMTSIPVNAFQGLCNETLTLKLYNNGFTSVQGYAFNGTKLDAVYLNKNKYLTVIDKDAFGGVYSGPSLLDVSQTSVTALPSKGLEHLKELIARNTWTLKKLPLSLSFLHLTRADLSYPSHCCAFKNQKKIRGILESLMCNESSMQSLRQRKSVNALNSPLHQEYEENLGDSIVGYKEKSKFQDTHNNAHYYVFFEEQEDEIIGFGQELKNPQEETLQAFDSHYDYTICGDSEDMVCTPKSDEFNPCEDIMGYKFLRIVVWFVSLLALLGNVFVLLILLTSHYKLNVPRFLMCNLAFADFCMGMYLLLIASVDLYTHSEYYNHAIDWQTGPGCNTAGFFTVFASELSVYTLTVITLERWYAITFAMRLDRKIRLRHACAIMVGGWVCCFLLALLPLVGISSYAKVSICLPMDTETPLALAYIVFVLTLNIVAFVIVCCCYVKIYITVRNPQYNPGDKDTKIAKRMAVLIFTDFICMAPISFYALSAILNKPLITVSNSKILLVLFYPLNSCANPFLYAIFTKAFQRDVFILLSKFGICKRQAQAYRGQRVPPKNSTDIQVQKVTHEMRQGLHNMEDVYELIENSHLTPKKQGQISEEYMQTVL
Sequence of Luciferin 4-monooxygenase (Photinus pyralis) (P08659 whole entry, looked up): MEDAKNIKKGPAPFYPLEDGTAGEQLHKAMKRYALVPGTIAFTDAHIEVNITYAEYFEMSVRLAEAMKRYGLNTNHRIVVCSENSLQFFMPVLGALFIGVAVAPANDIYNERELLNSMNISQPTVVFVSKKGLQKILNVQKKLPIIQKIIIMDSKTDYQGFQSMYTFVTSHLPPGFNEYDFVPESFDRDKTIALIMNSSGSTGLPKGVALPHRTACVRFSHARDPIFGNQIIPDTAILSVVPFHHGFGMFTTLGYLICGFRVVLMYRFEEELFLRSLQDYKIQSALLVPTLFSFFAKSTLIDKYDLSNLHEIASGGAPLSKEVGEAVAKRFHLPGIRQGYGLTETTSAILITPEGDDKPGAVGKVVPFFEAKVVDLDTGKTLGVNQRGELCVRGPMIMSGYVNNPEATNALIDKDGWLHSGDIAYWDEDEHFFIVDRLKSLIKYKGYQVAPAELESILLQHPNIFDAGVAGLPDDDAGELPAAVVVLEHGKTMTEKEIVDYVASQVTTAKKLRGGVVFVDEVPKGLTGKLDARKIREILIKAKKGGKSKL
Sequence of Nuclear receptor subfamily 1 group I member 3 (Homo sapiens) (Q14994 whole entry, looked up): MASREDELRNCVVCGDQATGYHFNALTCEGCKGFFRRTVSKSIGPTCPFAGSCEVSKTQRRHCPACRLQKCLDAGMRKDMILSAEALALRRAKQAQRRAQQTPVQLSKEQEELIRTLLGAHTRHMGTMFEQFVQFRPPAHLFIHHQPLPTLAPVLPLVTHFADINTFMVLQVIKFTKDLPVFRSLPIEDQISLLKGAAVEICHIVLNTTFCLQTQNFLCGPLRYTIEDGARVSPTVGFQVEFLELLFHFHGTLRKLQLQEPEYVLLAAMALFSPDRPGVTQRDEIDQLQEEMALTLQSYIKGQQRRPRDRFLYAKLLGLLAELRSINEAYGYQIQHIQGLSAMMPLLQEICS

Take `Cc1ccc(C(=O)O)o1`: the Potency entry in assay [1], in assay [2], in assay [3], in assay [4], in assay [5] and in assay [6] was “inactive” throughout. The Potency result in assay [7], in assay [8], in assay [9], in [10], in assay [12] and in [13] was “inactive” throughout. In addition, in assay [14], the Potency result was “inactive”. The outcome in [11] was inactive.

With `C[C@@H](O)[C@H]1C(=O)N2C(C(=O)O)=C(S[C@@H]3CN[C@H](C(=O)N(C)C)C3)[C@H](C)[C@H]12`, the Potency result in assay [1], in assay [2], in assay [3], in assay [4], in assay [5] and in assay [6] was “inactive” throughout. Besides, the Potency result in [7], in assay [15], in [16], in assay [8], in [9] and in assay [10] was “inactive” throughout. Besides, the Potency entry in [12], in [17], in [13] and in assay [14] was “inactive” throughout. Further, the activity change, positive = activation in assay [18] (at 42.5 µM (top of the series)) was 6.5% (inactive) and 3.13% (inactive).

Take `Cn1c([N+](=O)[O-])cnc1COC(N)=O`: the Potency entry in assay [1], in assay [2], in assay [3], in assay [4], in assay [5] and in assay [6] was “inactive” throughout. In addition, the Potency result in assay [7], in [15], in assay [16], in assay [9], in assay [10] and in [12] was “inactive” throughout. The Potency result in [17], in assay [13], in assay [19] and in assay [14] was “inactive” each time. The results for the activity change, positive = activation in assay [18] (at 42.5 µM (top of the series)) and in [18] (at 92.4 µM (top of the series)) were 3.23% (inactive) and 6.73% (inactive), respectively.

Consider `Cc1cc(O)c2c(c1)C(=O)c1cc(O)cc(O)c1C2=O`, for which the Potency entry in assay [20], in [4], in [5], in assay [7], in [15] and in [16] was “inactive” each time. Moreover, the Potency entry in [8], in [9], in assay [13] and in [14] was “inactive” throughout. Moreover, the Potency in assay [1] is 27.3 µM (active); in assay [2] it was 34.8 µM (active) and 31.7 µM (active); in [6], 48.6 µM (active); in [17] it was “inactive and 54.5 µM (active)”. Moreover, the result in [11] was inactive. Besides, the values for the activity change, positive = activation in [18] (at 42.5 µM (top of the series)) and in assay [18] (at 92.4 µM (top of the series)) were -4% (inactive) and -40.4% (inactive), respectively.

On to `CCCCC(CC)COC(=O)/C=C\C(=O)OCC(CC)CCCC` (stereo not drawn), for which the Potency result in [1], in assay [2], in assay [3], in [4], in assay [5] and in assay [7] was “inactive” each time. Also, the Potency entry in assay [15], in [16], in assay [8], in assay [9], in assay [10] and in assay [12] was “inactive” each time. In addition, the Potency entry in assay [17], in assay [13] and in assay [14] was “inactive” in each case. In addition, the Potency in [6] was 61.1 µM (active). Moreover, the compound was classed as inactive in assay [11]. Further, the activity change, positive = activation in assay [18] (at 92.4 µM (top of the series)) is -6.56% (inactive) and 3.66% (inactive).

On to `CCOC(=O)C1OC1c1ccccc1` (stereo not drawn), for which the Potency result in assay [1], in [2], in assay [3], in assay [4], in assay [5] and in [6] was “inactive” in each case. Also, the Potency entry in [7], in assay [9], in assay [10], in [12], in [13] and in assay [14] was “inactive” each time. For the same compound, in assay [11], the call was inactive.

Take `Oc1ccc2ccccc2c1N=Nc1ccccc1`: the Potency was 27.3 µM (active) in assay [1]; 12.6 µM (active) and 22.4 µM (active) in assay [2]; 48.5 µM (active) and 30.6 µM (active) in [3]; 30.6 µM (active) in assay [4]; 30.6 µM (active) and 21.7 µM (active) in assay [6]. Besides, the Potency entry in assay [5], in assay [8], in assay [9], in [10], in assay [13] and in assay [14] was “inactive” in each case. Also, in assay [11], the compound was classed as inactive.

On to `O=C(O)c1ccc([N+](=O)[O-])cc1`, for which the Potency entry in assay [1], in assay [2], in assay [3], in assay [4], in assay [5] and in [6] was “inactive” in each case. For the same compound, the Potency entry in assay [7], in assay [9], in [10], in assay [12], in [13] and in [19] was “inactive” each time. Further, the Potency result in [14] was “inactive”. Also, the result in assay [11] was inactive.
